Holding throughout (settings): mRNA level, 48 h; actives raise or lower the signal
Read-out in one assay: CYP3A5 (gene 1577)
Description: LTEA_HepaRG_CYP3A5: Life Technologies and Expression Analysis (LTEA) Assay for CYP3A5 using HepaRG (AID 2283493). In outline: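 Differentiated HepaRG cells in serum-free induction medium were dosed 48 h with test chemicals (8-point half-log series, top 100 uM, 0.5% DMSO, duplicate). CYP3A5 mRNA measured by qRT-PCR, normalized to ACTB, GAPDH, POLR2A; bidirectional fit versus DMSO.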

Read-out in assay [1]: Fatty Acid-Binding Protein 1 (FABP1), FABP1 (gene 2168)
Description: LTEA_HepaRG_FABP1: Life Technologies and Expression Analysis (LTEA) Assay for Fatty Acid-Binding Protein 1 (FABP1) using HepaRG (AID 2283494). In outline: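 Differentiated human HepaRG cells were exposed in duplicate for 48 h in serum-free induction medium to 8-point half-log concentration series topping at 100 uM in 0.5% DMSO. FABP1 mRNA measured by TaqMan qRT-PCR, normalized to ACTB/GAPDH/POLR2A; bidirectional fit versus DMSO.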

Read-out in assay [2]: Cytochrome P450 4A22 (Homo sapiens) (UniProt Q5TCH4)
Kind of assay: LTEA_HepaRG_CYP4A22: Life Technologies and Expression Analysis (LTEA) Assay for Cytochrome P450 4A22 (CYP4A22) using HepaRG (AID 2283495). In outline:
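Cryopreserved HepaRG cells, plated and cultured 48 h, then switched to serum-free induction medium and treated 48 h (duplicates, up to 100 uM, half-log steps, 0.5% DMSO). Expression change of CYP4A22 was fitted bidirectionally against vehicle.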

Read-out in assay [3]: Cytochrome P450 7A1 (Homo sapiens) (UniProt P22680)
Kind of assay: LTEA_HepaRG_CYP7A1: Life Technologies and Expression Analysis (LTEA) Assay for Cytochrome P450 7A1 (CYP7A1) using HepaRG (AID 2283496). In outline: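 Gene expression endpoint in human HepaRG liver cells treated for 48 h with test chemicals (up to 100 uM, 0.5% DMSO). Values come from bidirectional concentration-response fitting versus DMSO.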

Read-out in assay [4]: Glutathione S-Transferase (GSTA2), GSTA2 (gene 2939)
Description: LTEA_HepaRG_GSTA2: Life Technologies and Expression Analysis (LTEA) Assay for Glutathione S-Transferase (GSTA2) using HepaRG (AID 2283497). In outline: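 Human HepaRG cells, plated 48 h, then exposed in serum-free induction medium for 48 h to eight half-log concentrations up to 100 uM in 0.5% DMSO, duplicate. GSTA2 mRNA by qRT-PCR, normalized to ACTB/GAPDH/POLR2A; bidirectional fit versus DMSO.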

Read-out in assay [5]: Glutamate-cysteine ligase catalytic (GCLC), GCLC (gene 2729)
Kind of assay: LTEA_HepaRG_GCLC: Life Technologies and Expression Analysis (LTEA) Assay for Glutamate-cysteine ligase catalytic (GCLC) using HepaRG (AID 2283498). In outline: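 Differentiated human HepaRG cells, plated 48 h then switched to serum-free induction medium, were exposed in duplicate for 48 h to 8 half-log concentrations topping at 100 uM in 0.5% DMSO. GCLC mRNA was quantified by qRT-PCR against ACTB, GAPDH and POLR2A.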

Read-out in assay [6]: growth arrest and DNA damage 45 (GADD45G), GADD45G (gene 10912)
Kind of assay: LTEA_HepaRG_GADD45G: Life Technologies and Expression Analysis (LTEA) Assay for growth arrest and DNA damage 45 (GADD45G) using HepaRG (AID 2283499). In outline:
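Human hepatic HepaRG line treated 48 h with chemicals (eight concentrations, half-log steps from 100 uM); transcript induction or repression of GADD45G scored by qRT-PCR versus DMSO vehicle.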

Read-out in assay [7]: Glutamate-cysteine ligase regulatory (GCLM), GCLM (gene 2730)
Kind of assay: LTEA_HepaRG_GCLM: Life Technologies and Expression Analysis (LTEA) Assay for Glutamate-cysteine ligase regulatory (GCLM) using HepaRG (AID 2283500). In outline:
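Differentiated human HepaRG cells exposed 48 h in serum-free induction medium to 8-point half-log concentrations (top 100 uM, 0.5% DMSO), in duplicate. GCLM mRNA quantified by qRT-PCR, normalized to ACTB, GAPDH, POLR2A; bidirectional fitting versus DMSO.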

Read-out in assay [8]: Glutathione S-transferase M3 (GSTM3), GSTM3 (gene 2947)
Kind of assay: LTEA_HepaRG_GSTM3: Life Technologies and Expression Analysis (LTEA) Assay for Glutathione S-transferase M3 (GSTM3) using HepaRG (AID 2283501). In outline: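 Changes in GSTM3 expression, an oxidative-stress marker, were scored by bidirectional curve fitting against 0.5% DMSO vehicle. Human HepaRG cultures received chemicals for 48 h in duplicate, highest concentration 100 uM with half-log dilutions.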

Read-out in assay [9]: Heat shock 70 kDa protein 1 (HSPA1A), gene 3303
Description: LTEA_HepaRG_HSPA1A: Life Technologies and Expression Analysis (LTEA) Assay for Heat shock 70 kDa protein 1 (HSPA1A) using HepaRG (AID 2283502). In outline:
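Differentiated human HepaRG cells in serum-free induction medium were exposed in duplicate for 48 h to eight concentrations (top 100 uM, half-log steps, 0.5% DMSO). HSPA1A mRNA was quantified by qRT-PCR, normalized to ACTB, GAPDH and POLR2A, and fitted bidirectionally against DMSO.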

Calls of active or inactive are those of the source. The calls were made as follows: active = hit-call score of the fitted dose curve at least 0.9, where 1 is the maximum; inactive = score below 0.9.

For the compound `Cn1c(=O)cc(Oc2ccc(F)cc2F)c2cnc(NCC(C)(C)O)nc21`, the AC50 with CYP3A5 (gene 1577) is 50 µM (active); in assay [6] it was 9.17 µM (active). In addition, the compound was called inactive in assay [1], in assay [2], in assay [3], in assay [4], in assay [5] and in [7]. In addition, the result in [8] and in assay [9] was inactive.

Turning to `Cc1ccc(N)cc1O`, the compound was classed as inactive (with CYP3A5 (gene 1577); in [2]; in assay [4]; in [5]; in [6]; in [7]). Also, the result in assay [8] and in assay [9] was inactive. For the same compound, the AC50 in [1] was 23.1 µM (active); in [3], 24.4 µM (active).

On to `CC/C(=C\C(=N/O)C(N)=O)C(C)[N+](=O)[O-]` (stereo not given), for which the result (in the assay with CYP3A5 (gene 1577); in assay [1]; in [2]; in assay [3]; in assay [4]; in assay [5]) was inactive. Moreover, the call in assay [6], in assay [7], in [8] and in [9] was inactive.

Turning to `Clc1nc(Cl)c(Cl)c(Cl)c1Cl`, the call (with CYP3A5 (gene 1577); in [1]; in [2]; in assay [3]; in assay [4]; in assay [5]) was inactive. For the same compound, the compound was called inactive in assay [6], in assay [7], in assay [8] and in [9].

As to `COC(=O)c1c(Cl)c(Cl)c(C(=O)OC)c(Cl)c1Cl`, the compound was classed as inactive (with CYP3A5 (gene 1577); in assay [1]; in [2]; in assay [3]; in assay [4]; in assay [5]). Moreover, the call in assay [6], in assay [7], in assay [8] and in [9] was inactive.

Consider `CCN(C(=O)c1cc(C)cc(OC[C@H](C)Nc2ccncc2)c1)C(C)C`, for which the compound was classed as inactive (with CYP3A5 (gene 1577); in assay [4]; in assay [5]; in assay [7]; in assay [8]; in assay [9]). The AC50 in assay [1] is 2.25 µM (active); in [2] it was 33.8 µM (active); in [3], 50.5 µM (active); in [6], 33.8 µM (active).

For `C1=CCCC=CCCC=CCC1`, the result (in the assay with CYP3A5 (gene 1577); in [1]; in [2]; in assay [3]; in assay [4]; in assay [5]) was inactive. Further, the compound was called inactive in [6], in [7], in [8] and in assay [9].

Turning to `Cn1c(=O)c2c(ncn2C)n(C)c1=O`, the compound was called inactive (with CYP3A5 (gene 1577); in assay [1]; in [2]; in assay [3]; in [4]; in assay [5]). The outcome in assay [6], in assay [7], in [8] and in assay [9] was inactive.

Regarding `COc1cccc(-c2ccc(/C=C\CN3CCCCCC3)cc2Cl)c1`, the AC50 is 8.98 µM (active) with CYP3A5 (gene 1577); 84.1 µM (active) in assay [1]; 84.4 µM (active) in assay [2]; 69.2 µM (active) in assay [3]; 71 µM (active) in assay [4]; 45.2 µM (active) in [6]. The AC50 in assay [7] is 68.7 µM (active); in [8] it was 79.1 µM (active); in [9], 67.9 µM (active). Besides, in assay [5], the compound was classed as inactive.

On to `CCCCCCCCO`, for which the result (in the assay with CYP3A5 (gene 1577); in [1]; in [2]; in assay [3]; in assay [4]; in assay [5]) was inactive. Moreover, the result in assay [6], in assay [7], in [8] and in assay [9] was inactive.

As to `O=C(O)CC(O)C(=O)O` (stereo not given), the compound was classed as inactive (with CYP3A5 (gene 1577); in assay [1]; in assay [2]; in [3]; in assay [4]; in assay [5]). For the same compound, the compound was called inactive in [6], in [7], in assay [8] and in assay [9].

Turning to `C=CCCCCCCCCC(=O)O`, the result (in the assay with CYP3A5 (gene 1577); in assay [1]; in assay [2]; in assay [3]; in [4]; in assay [5]) was inactive. Moreover, the outcome in assay [6], in assay [7], in assay [8] and in assay [9] was inactive.

In the case of `C1N2CN3CN1CN(C2)C3`, the compound was called inactive (with CYP3A5 (gene 1577); in assay [1]; in assay [2]; in assay [3]; in [4]; in assay [5]). In addition, the call in assay [6], in assay [7], in [8] and in [9] was inactive.

Turning to `CC(=O)c1ccc2c(c1)[C@H](NC(=O)c1ccc(F)cc1)[C@@H](O)C(C)(C)O2`, the result (with CYP3A5 (gene 1577); in [1]; in assay [2]; in assay [3]; in assay [4]; in assay [5]) was inactive. In addition, the compound was called inactive in assay [6], in assay [7], in assay [8] and in assay [9].

Consider `O=C1CCC(N2C(=O)c3ccccc3C2=O)C(=O)N1` (stereo not given), for which the compound was called inactive (in the assay with CYP3A5 (gene 1577); in assay [1]; in [2]; in assay [3]; in assay [4]; in assay [5]). The call in assay [6], in assay [7], in [8] and in [9] was inactive.

Regarding `CC(C)c1cccc(C(C)C)c1N1C(=O)c2ccc(O)cc2C1=O`, the compound was classed as inactive (in the assay with CYP3A5 (gene 1577); in assay [4]; in assay [5]; in assay [6]; in [7]; in assay [8]). Moreover, in assay [9], the result was inactive. For the same compound, the results for the AC50 in assay [1], in assay [2] and in [3] were 77.7 µM (active), 72 µM (active) and 93.3 µM (active), respectively.

As for `CC[C@H]1CC[C@H](NCc2cc3c(cc2OC)[C@H]2C[C@H]2C(=O)N3C)[C@H](c2ccccc2)N1`, the AC50 in the assay with CYP3A5 (gene 1577) is 50 µM (active); in assay [2] it was 76.8 µM (active); in assay [6], 50 µM (active). In addition, the outcome in [1], in [3], in [4], in assay [5], in assay [7] and in [8] was inactive. Further, the call in assay [9] was inactive.

As for `CNS(=O)(=O)c1cc(C(=O)N2CCC(CCN3C4CCC3CC(n3c(C)nc5ccccc53)C4)(c3cccc(F)c3)CC2)c(Cl)cc1F` (stereo not given), the outcome (with CYP3A5 (gene 1577); in assay [5]; in assay [7]; in [8]; in [9]) was inactive. Also, the AC50 was 18.4 µM (active) in assay [1]; 22.7 µM (active) in assay [2]; 21.5 µM (active) in assay [3]; 31.8 µM (active) in [4]; 30.8 µM (active) in [6].

For the compound `COc1ccc2sc(C(=O)Nc3nnn[nH]3)c(OC(C)C)c2c1`, the compound was called inactive (in the assay with CYP3A5 (gene 1577); in [5]; in assay [7]). Further, the AC50 in assay [1] is 83.9 µM (active); in assay [2], 1.17 µM (active); in [3] it was 96.5 µM (active); in [4], 50 µM (active); in assay [6], 80.8 µM (active); in [8] it was 76.2 µM (active). Besides, the AC50 in assay [9] was 9.47 µM (active).

Usually AC50 stands for the midpoint of the concentration-response curve, whichever way the signal moves.

The values are drawn from PubChem BioAssay (EPA / NIEHS).
